PubChem BioAssay (Tox21)
Results filed as inconclusive are left out. Activity calls are given as the source filed them. Unless noted, calls come from the whole dose curve; as a rule, active = well fitted curve in the direction sought with a large enough effect in the repeat runs; inconclusive = weak or mixed curves; inactive = no such curve, though single readings can be large; an effect the other way counts as inactive or inconclusive.

What was measured:
[1] = target: Estrogen receptor beta (Homo sapiens) (UniProt Q92731); assay: qHTS assay to identify small molecule agonists of the estrogen receptor beta (ER-beta) signaling pathway (AID 1259377; active = well fitted activation curve with a large enough effect in the signal ratio in the repeat runs, not every such curve was filed as active; the % refers to the signal ratio)
Method in brief: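 Beta-lactamase reporter readout: fluorescence of LiveBLAzer B/G FRET substrate after 2 h at room temperature, following 16 h compound treatment of ER-beta-UAS-bla HEK293T cells at 37C in 2% charcoal-stripped FBS medium.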

[2] = target: Estrogen receptor beta (Homo sapiens) (UniProt Q92731); assay: qHTS assay to identify small molecule antagonists of the estrogen receptor beta (ER-beta) signaling pathway (AID 1259378; active = well fitted inhibition curve with a large enough effect in the signal ratio in the repeat runs, not every such curve was filed as active; the % refers to the signal ratio)
Method in brief: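 ER-beta-UAS-bla HEK293T (GripTite) cells in 2% charcoal-stripped FBS medium were preincubated 6 hr at 37C, dosed with compound, then stimulated with 1 nM E2 (final) for 16 hr; beta-lactamase reporter read by B/G FRET fluorescence after 2 hr substrate loading.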

[3] = qHTS assay to identify small molecule agonists of the androgen receptor (AR) signaling pathway in the presence of an antagonist - cell viability counter screen (AID 1259379);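 note: MDA-kb2 human breast cancer cells carrying an MMTV luciferase reporter; series mostly up to about 92 µM; nearly all actives have a fitted effect of over 25% in size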
Method in brief: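 Nilutamide-containing (3.0uM final) MDA-kb2 cultures, 3,000 cells/well, were treated with compounds across 15 concentrations. After 16 hr at 37C with no CO2, cell viability was determined by CellTiter-Fluor fluorescence in the luciferase assay wells.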

[4] = qHTS assay to identify small molecule agonists of the estrogen receptor beta (ER-beta) signaling pathway - cell viability counter screen (AID 1259380); note: nearly all actives have a fitted effect of over 30% in size
Method in brief: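 Steps: plate ER-beta-UAS-bla HEK293T cells, rest 6 hr; add compounds in DMSO; incubate 16 hr at 37C, 5% CO2; add FRET substrate 2 hr; add CellTiter-Glo, wait 30 min at room temperature; read luminescence.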

[5] = target: Androgen receptor (Homo sapiens) (UniProt P10275); assay: qHTS assay to identify small molecule agonists of the androgen receptor (AR) signaling pathway in the presence of an antagonist (AID 1259381; calls by dose curve; note: nearly all actives have a fitted effect of over 15% in size)
Method in brief: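 Reporter-gene luminescence from MDA-kb2 cells exposed 16hr at 37C (0% CO2) to 15-point compound titrations with 3.0uM final nilutamide as AR antagonist.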

[6] = qHTS assay to identify small molecule antagonists of the estrogen receptor beta (ER-beta) signaling pathway - cell viability counter screen (AID 1259382); note: series mostly up to about 92 µM; nearly all actives have a fitted effect of over 55% in size
Method in brief: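 Viability is scored by CellTiter-Glo luminescence (30 min, room temperature) in ER-beta-UAS-bla HEK293T wells already read for reporter fluorescence. Compound exposure lasts 16 hr at 37C alongside 1nM 17-beta-estradiol in charcoal-stripped serum medium.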

[7] = target: Estrogen receptor (Homo sapiens) (UniProt P03372); assay: qHTS assay to identify small molecule agonists of the estrogen receptor alpha (ER-alpha) signaling pathway in the presence of an antagonist (AID 1259383; calls by dose curve; note: top concentration of the series differs between compounds; nearly all actives have a fitted effect of over 15% in size)
Method in brief: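 Readout was ERE-driven luciferase luminescence in VM7Luc4E2 cells, which express full-length ER-alpha endogenously. Compounds were tested at 15 concentrations for 22hr alongside 10.0nM ICI-182,780 (final concentration).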

[8] = qHTS assay to identify small molecule agonists or antagonists of the thyroid stimulating hormone receptor (TSHR) signaling pathway - wild type cell line counter screen (AID 1259384; calls by dose curve)
Method in brief: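 Wild-type HEK293 cells were plated 18 h at 37 C/5% CO2, pin-dosed with compound plus Ro20-1724 medium, held 30 min at room temperature, then given cAMP-d2 and anti-cAMP-cryptate; fluorescence was read after 1 h. Fifteen concentrations, triplicate.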

[9] = target: Thyrotropin receptor (Homo sapiens) (UniProt P16473); assay: qHTS assay to identify small molecule antagonists of the thyroid stimulating hormone receptor (TSHR) signaling pathway (AID 1259385; calls by dose curve; note: nearly all actives have a fitted effect of over 20% in size)
Method in brief: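 TSHR-HEK293 cells were plated and held 18 h at 37C/5% CO2, then given compound plus Ro20-1724 and stimulated with TSH at 1.5 ng/mL final. After 30 min at room temperature, cAMP was detected with cAMP-d2/anti-cAMP-cryptate (1 h) by fluorescence.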

[10] = qHTS assay to identify small molecule agonists of the estrogen receptor alpha (ER-alpha) signaling pathway in the presence of an antagonist - cell viability counter screen (AID 1259386);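 note: series mostly up to about 92 µM; cells exposed to compounds for 22 h at 37 °C before the viability read; nearly all actives have a fitted effect of over 30% in size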
Method in brief: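 In this counter screen, compound effects on VM7Luc4E2 viability were tested in the presence of the antagonist ICI-182,780 at 10.0nM final. Compounds were dosed at 15 concentrations, exposure lasted 22hr, and the CellTiter-Fluor signal was read.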

[11] = target: Progesterone receptor (Homo sapiens) (UniProt P06401); assay: qHTS assay to identify small molecule agonists of the progesterone receptor (PR) signaling pathway (AID 1346784; calls by dose curve; note: nearly all actives have a fitted effect of over 30% in size)
Method in brief: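 HEK 293T PR-UAS-bla reporter cells, 2% charcoal-stripped FBS; 6 hr settle at 37C/5% CO2, compound (DMSO) 16 hr, LiveBLAzer B/G FRET substrate 2 hr RT, fluorescence intensity read.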

[12] = qHTS assay to identify small molecule antagonists of the progesterone receptor (PR) signaling pathway - cell viability counter screen (AID 1346798); note: series mostly up to about 92 µM; nearly all actives have a fitted effect of over 50% in size
Method in brief: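 Luminescence readout (CellTiter-Glo, 30 min, RT) of viability in PR-UAS-bla HEK293T cells exposed to compound and R5020 agonist for 16 hr at 37C, 5% CO2; run in the same wells as the beta-lactamase reporter read.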

[13] = qHTS assay to identify small molecule agonists of the progesterone receptor (PR) signaling pathway - cell viability counter screen (AID 1346799; calls by dose curve; note: nearly all actives have a fitted effect of over 45% in size)
Method in brief: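 HEK293T PR-UAS-bla, 3,000 cells/well, 2% charcoal-stripped FBS; 6 h settle, compound 16 h at 37C/5% CO2; LiveBLAzer 2 h RT, then CellTiter-Glo 30 min RT, luminescence read.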

[14] = qHTS assay to identify small molecule antagonists of the TGF-beta/Smad signaling pathway - cell viability counter screen (AID 1346824); note: nearly all actives have a fitted effect of over 50% in size
Method in brief: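 SBE-bla HEK 293T cells were plated overnight at 37 C, then given compounds in DMSO plus TGF-beta1 (added as 0.25 ng/mL solution) for 5 hr. After the bla read, CellTiter-Glo was added to the same wells and luminescence read after 30 min at room temperature.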

[15] = qHTS assay to identify small molecule agonists of the TGF-beta/Smad signaling pathway - cell viability counter screen (AID 1346829); note: top concentration of the series differs between compounds; nearly all actives have a fitted effect of over 45% in size
Method in brief: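 CellTiter-Glo luminescence readout; SBE-bla HEK 293T cells, overnight plating, compound 5 hr at 37 C/5% CO2, then bla substrate 2 hr RT, then CellTiter-Glo 30 min RT.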

[16] = qHTS assay to identify small molecule agonists of the TGF-beta/Smad signaling pathway (AID 1346859; active = well fitted activation curve with a large enough effect in the signal ratio in the repeat runs, not every such curve was filed as active; the % refers to the signal ratio; note: series mostly up to about 77 µM)
Method in brief: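 Read-out: fluorescence at 460 and 530 nm (405 nm excitation) after a 2 hr room-temperature incubation with beta-lactamase FRET substrate. SBE-bla HEK 293T cells had been treated with test compounds for 5 hr at 37 C.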

[17] = target: Thyrotropin-releasing hormone receptor (Homo sapiens) (UniProt P34981); assay: qHTS assay to identify small molecule antagonists of the thyrotropin-releasing hormone receptor (TRHR) signaling pathway (AID 1346877; active = well fitted inhibition curve with a large enough effect in the repeat runs, not every such curve was filed as active; note: series mostly up to about 51 µM)
Method in brief: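 Kinetic fluorescence (3 min, 1 s resolution) following stimulation with TRH at 1 nM final; HEK293 cells bearing human TRHR; 5 min compound preincubation at RT; concentration-response over 15 points, triplicates.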

[18] = target: Thyrotropin-releasing hormone receptor (Homo sapiens) (UniProt P34981); assay: qHTS assay to identify small molecule agonists of the thyrotropin-releasing hormone receptor (TRHR) signaling pathway (AID 1346891; calls by dose curve;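 note: HEK293 cells expressing TRHR with calcium dye readout; series mostly up to about 58 µM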)
Method in brief: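 HEK293/TRHR cells, 1500 per well, 18 h 37 °C; Ca dye 2 h 37 °C; pin-tool compound addition (agonist mode); kinetic fluorescence 3 min, 1 s reads; 15 concentrations, triplicate.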

[19] = Human pregnane X receptor (PXR) small molecule agonists, qHTS cell viability counter screen (AID 1346977); note: nearly all actives have a fitted effect of over 50% in size
Method in brief: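 Fluorescence read-out (CellTiter-Fluor) of viability in PXR-Luc HepG2 cells, multiplexed with the luciferase agonist read. Compounds in DMSO added after 5hr plating; 24hr total exposure at 37C, 5% CO2.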

[20] = target: Progesterone receptor (Homo sapiens) (UniProt P06401); assay: qHTS assay to identify small molecule antagonists of the progesterone receptor (PR) signaling pathway (AID 1346795; active = well fitted inhibition curve with a large enough effect in the signal ratio in the repeat runs, not every such curve was filed as active; the % refers to the signal ratio)
Method in brief: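 Beta-lactamase reporter, HEK293T PR-UAS-bla line; 2% charcoal-stripped FBS; 6 hr pre-incubation, 37C/5% CO2. Compound + R5020 1 nM final, 16 hr. LiveBLAzer B/G FRET substrate, 2 hr RT; fluorescence intensity read.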

Measured: Potency

Chain of Estrogen receptor (Homo sapiens) (P03372 whole entry, looked up): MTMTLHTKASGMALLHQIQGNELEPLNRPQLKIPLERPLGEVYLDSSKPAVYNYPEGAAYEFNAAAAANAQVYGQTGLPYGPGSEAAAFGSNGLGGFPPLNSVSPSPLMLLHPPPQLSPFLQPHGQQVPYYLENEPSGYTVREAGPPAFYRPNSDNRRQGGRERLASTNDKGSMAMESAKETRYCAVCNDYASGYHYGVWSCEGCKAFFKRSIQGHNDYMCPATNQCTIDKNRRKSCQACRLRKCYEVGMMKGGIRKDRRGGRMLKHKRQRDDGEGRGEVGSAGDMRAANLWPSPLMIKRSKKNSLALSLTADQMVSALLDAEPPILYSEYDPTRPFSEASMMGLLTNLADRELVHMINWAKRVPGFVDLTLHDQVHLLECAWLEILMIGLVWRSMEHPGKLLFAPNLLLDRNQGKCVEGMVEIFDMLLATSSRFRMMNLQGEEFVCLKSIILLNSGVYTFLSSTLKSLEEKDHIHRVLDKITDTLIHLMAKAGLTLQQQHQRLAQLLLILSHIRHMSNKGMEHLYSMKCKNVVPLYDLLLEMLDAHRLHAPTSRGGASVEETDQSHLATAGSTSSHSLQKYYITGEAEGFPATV
Chain of Progesterone receptor (Homo sapiens) (P06401 whole entry, looked up): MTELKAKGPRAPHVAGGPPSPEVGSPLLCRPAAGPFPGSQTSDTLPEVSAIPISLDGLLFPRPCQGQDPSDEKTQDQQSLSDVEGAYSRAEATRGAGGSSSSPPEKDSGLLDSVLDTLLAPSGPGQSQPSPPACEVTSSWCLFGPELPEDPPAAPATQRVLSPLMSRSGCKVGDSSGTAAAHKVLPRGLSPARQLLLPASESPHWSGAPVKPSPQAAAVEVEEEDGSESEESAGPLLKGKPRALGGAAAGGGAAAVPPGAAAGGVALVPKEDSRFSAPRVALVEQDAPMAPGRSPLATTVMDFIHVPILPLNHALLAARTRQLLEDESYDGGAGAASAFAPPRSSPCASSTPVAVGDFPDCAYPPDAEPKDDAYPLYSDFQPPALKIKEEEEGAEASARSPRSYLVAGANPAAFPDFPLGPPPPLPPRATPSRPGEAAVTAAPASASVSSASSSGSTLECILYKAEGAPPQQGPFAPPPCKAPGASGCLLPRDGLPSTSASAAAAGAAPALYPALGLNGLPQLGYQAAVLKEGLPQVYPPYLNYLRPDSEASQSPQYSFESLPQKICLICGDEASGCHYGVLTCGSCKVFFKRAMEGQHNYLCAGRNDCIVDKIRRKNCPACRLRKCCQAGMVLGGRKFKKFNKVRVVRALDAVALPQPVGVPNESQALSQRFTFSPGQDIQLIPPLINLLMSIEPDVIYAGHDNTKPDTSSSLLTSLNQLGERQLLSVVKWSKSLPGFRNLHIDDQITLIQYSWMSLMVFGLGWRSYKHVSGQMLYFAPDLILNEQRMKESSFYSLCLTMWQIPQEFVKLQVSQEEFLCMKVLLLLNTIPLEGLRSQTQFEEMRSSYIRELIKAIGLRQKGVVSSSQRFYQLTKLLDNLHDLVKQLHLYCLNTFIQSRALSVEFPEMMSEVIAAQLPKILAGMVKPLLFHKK
Chain of Thyrotropin-releasing hormone receptor (Homo sapiens) (P34981 whole entry, looked up): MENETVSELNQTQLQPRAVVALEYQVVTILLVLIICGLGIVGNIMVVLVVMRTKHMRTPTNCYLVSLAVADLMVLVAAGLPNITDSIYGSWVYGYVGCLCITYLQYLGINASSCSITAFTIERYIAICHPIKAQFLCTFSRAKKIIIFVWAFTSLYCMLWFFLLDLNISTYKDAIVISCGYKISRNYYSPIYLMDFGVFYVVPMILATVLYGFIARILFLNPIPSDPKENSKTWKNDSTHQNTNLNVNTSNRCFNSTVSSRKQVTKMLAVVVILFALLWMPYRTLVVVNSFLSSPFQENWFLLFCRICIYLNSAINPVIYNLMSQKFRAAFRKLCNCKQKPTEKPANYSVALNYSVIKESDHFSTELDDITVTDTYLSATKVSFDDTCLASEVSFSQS
Chain of Androgen receptor (Homo sapiens) (P10275 whole entry, looked up): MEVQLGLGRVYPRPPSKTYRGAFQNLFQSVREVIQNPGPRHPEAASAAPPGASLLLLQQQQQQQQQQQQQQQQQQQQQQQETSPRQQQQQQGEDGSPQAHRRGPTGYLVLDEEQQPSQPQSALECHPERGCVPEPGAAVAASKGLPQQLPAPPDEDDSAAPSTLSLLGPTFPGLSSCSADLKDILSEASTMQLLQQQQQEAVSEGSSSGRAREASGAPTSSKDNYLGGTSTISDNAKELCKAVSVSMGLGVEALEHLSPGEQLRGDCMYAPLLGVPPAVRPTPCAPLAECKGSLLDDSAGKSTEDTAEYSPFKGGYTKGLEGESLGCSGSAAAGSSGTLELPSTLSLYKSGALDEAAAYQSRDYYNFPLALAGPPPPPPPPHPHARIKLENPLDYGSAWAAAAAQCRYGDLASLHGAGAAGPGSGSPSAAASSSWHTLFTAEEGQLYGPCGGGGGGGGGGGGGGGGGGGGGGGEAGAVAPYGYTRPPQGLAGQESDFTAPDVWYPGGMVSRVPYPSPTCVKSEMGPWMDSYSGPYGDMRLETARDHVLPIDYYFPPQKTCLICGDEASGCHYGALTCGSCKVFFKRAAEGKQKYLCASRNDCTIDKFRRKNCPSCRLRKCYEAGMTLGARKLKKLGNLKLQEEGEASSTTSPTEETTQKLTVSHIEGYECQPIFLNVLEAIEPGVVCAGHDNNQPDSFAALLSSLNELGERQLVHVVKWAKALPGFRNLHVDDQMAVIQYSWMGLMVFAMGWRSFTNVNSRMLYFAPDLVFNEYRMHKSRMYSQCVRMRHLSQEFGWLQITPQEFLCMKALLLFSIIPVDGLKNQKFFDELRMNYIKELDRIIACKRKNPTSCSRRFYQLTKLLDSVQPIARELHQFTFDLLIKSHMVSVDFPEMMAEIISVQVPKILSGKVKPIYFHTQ
Chain of Estrogen receptor beta (Homo sapiens) (Q92731 whole entry, looked up): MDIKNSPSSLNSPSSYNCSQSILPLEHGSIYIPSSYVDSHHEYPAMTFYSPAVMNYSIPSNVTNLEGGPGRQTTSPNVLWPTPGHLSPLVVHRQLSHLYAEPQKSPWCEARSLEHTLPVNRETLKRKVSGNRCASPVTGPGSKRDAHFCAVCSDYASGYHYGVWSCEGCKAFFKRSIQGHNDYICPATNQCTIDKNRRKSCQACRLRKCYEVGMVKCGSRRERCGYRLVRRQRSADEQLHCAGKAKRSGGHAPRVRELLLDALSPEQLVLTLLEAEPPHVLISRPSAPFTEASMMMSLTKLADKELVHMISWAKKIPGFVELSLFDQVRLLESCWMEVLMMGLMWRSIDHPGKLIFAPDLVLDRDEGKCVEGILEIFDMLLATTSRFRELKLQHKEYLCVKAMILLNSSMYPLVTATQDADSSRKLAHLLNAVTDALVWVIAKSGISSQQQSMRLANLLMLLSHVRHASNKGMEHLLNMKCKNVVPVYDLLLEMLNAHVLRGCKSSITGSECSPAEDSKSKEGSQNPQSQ
Chain of Thyrotropin receptor (Homo sapiens) (P16473 whole entry, looked up): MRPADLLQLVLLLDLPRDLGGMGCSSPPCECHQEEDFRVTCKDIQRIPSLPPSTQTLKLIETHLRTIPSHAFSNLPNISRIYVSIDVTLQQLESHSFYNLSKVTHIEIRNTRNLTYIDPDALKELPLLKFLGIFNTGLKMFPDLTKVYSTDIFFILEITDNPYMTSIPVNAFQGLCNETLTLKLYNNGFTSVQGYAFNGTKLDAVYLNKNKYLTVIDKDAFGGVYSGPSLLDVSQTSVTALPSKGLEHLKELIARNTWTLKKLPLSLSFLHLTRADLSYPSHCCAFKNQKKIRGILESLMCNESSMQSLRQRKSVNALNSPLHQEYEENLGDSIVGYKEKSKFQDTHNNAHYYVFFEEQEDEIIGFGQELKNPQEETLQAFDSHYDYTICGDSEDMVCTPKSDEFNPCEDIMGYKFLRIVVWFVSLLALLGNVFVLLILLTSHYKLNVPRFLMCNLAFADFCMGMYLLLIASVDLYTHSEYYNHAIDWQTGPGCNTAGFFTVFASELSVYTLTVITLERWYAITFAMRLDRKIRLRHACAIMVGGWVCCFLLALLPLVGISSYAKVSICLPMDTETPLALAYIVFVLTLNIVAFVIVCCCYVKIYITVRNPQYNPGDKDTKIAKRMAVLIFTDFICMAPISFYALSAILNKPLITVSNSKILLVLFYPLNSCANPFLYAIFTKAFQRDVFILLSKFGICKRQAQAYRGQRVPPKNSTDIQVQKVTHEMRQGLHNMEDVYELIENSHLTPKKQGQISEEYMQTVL

CC(=O)N1C[C@H](O)C[C@H]1C(=O)O
not listed: [20]
inactive: all other assays above

CCCCCCCC1CCCC1=O (configuration not stated)
not listed: [17] | [18]
inactive: all other assays above

CCN[C@H]1C[C@H](C)S(=O)(=O)c2sc(S(N)(=O)=O)cc21
not listed: [5] | [8] | [20]
inactive: all other assays above

C=C(C)C(=O)OCC(O)CO (configuration not stated)
not listed: [7]
inactive: all other assays above

CC1CCC(CO)CC1 (configuration not stated)
not listed: [20]
inactive: all other assays above

CCCCCCCCCCCCSC
not listed: [5] | [7]
inactive: all other assays above

Clc1cc(Cl)cc(Cl)c1
not listed: [5] | [12]
inactive: all other assays above

COc1cc(C(=O)OC(COCCC(C)C)CN2CCOCC2)cc(OC)c1OC (configuration not stated)
not listed: [5] | [12] | [20]
inactive: all other assays above

CC(C)C1CCC(O)CC1 (configuration not stated)
not listed: [7] | [12]
inactive: all other assays above

O=C(O)Cc1csc(-c2ccc(Cl)cc2)n1
not listed: [7] | [11] | [16] | [20]
inactive: all other assays above

C=CC(=O)OCCCl
not listed: [5] | [7]
inactive: all other assays above

CC1(C)OC[C@@H](COC(=O)CCc2ccc(OC[C@@H](O)CNCCNC(=O)N3CCOCC3)cc2)O1
not listed: [7]
inactive: all other assays above

C=CCCC(=O)O
not listed: [5] | [12] | [17] | [18]
inactive: all other assays above

C=CC(C)(CCC=C(C)C)OC(=O)CC (configuration not stated)
not listed: [5] | [8]
inactive: all other assays above

O=S(=O)(O)c1cc(O)c(O)c(S(=O)(=O)O)c1
not listed: [8] | [9] | [15]
inactive: all other assays above
